# Article PMC5540273 (PLoS ONE, 2017)
# System: CSNK2A1
# Details: concentration: 1 μM, replicates: in singlicate; n = 1
# 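Also: KINOMEscan kinase panel screen.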
row,Compound,%Inh [%]
1,CN(c1ccc(NC(=O)Nc2cc(C(F)(F)F)ccc2F)cc1)c1ccnc(Nc2ccc(S(N)(=O)=O)cc2)n1 [GW809893],13
2,Cc1cccc(NC(=O)Nc2ccc(Oc3ncnc4ccn(C)c34)cc2)c1,0
3,Cl.c1ccc(-c2ccc3c(Nc4ccc5[nH]ccc5c4)ccnc3c2)nc1 [GW440138],0
4,CN1CCN(CCCNc2nccc(-c3c(-c4ccc(F)cc4)nn4cc(C(F)(F)F)ccc34)n2)CC1 [GW621581],0
5,C[C@@H](Oc1cc(-n2cnc3cc(-c4ccnc(NCCS(C)(=O)=O)c4)ccc32)sc1C(N)=O)c1ccccc1Cl [GSK907232],16
6,Cc1cccc(Nc2nc(N[C@H]3CCNC3)ncc2C(N)=O)c1.Cl [GSK2197149],52
7,CCc1ccc(-c2ccc3c(c2)-c2c(cnn2C)S(=O)(=O)N3C)cc1,0
8,COc1cc(Nc2ncc3c(C)nc(-c4cc5ccccc5[nH]4)n3n2)cc(OC)c1OC [GW869516],96.4
9,Cc1ccc(S(=O)(=O)Nc2ccc(Nc3nccc(Nc4cccc5[nH]ncc45)n3)cc2)cc1 [GSK581271],0
10,COc1ccc(Nc2nccc(NCCNC(=O)c3cc4ccccc4s3)n2)cc1 [GSK1379896],0
11,CN1CCN(Cc2cccc(-c3ccc4c(Nc5ccc(Oc6ccccc6)cc5)ccnc4c3)c2)CC1 [GW578342],0
12,COc1ccc(Nc2nccc(N3CCC(NC(=O)Nc4cccc(OC)c4)C3)n2)cc1 (centres unmarked) [GSK1379742],6
13,O=C(Nc1n[nH]c2cc(-c3ccoc3)ccc12)C1CC1 [SB-738481],35
14,Nc1ncnc2c1nc(-c1ccccc1)n2-c1ccccc1 [SKF-97293],0
15,COc1ccc(CNC(=O)NC2CCN(c3ccnc(Nc4ccc(F)cc4)n3)CC2)cc1 [GSK1379788],0
16,Cc1occc1-c1ncc(OC[C@@H](N)Cc2c[nH]c3ccccc23)cc1-c1ccc2[nH]nc(C)c2c1.O=C(O)C(F)(F)F [GSK682037],0
17,c1ccc(-c2n[nH]cc2Nc2ccnc3ccccc23)nc1 [GW694077],54
18,O=C(Nc1cccc(-c2nn3ncccc3c2-c2ccnc(Nc3ccccc3)n2)c1)c1c(F)cccc1F [GSK198271],8
19,Nc1n[nH]c2cnc(-c3ccccc3)cc12 [SB-642124],21
20,CC(=O)Nc1nc2cnc(Nc3cc(NC(=O)c4cccc(C5(C#N)CC5)c4Cl)ccc3C)nc2s1,0
21,O=C(Nc1n[nH]c2nc(-c3ccc(O)cc3)ccc12)C1CC1 [SB-710363],64
22,Cn1cc(-c2[nH]c3cc(NC(=O)[C@H](N)C4CCCCC4)cc4c3c2C=NNC4=O)cn1,68
23,O=C(Nc1cccc(-c2nn3ccccc3c2-c2ccnc(Nc3cccc(F)c3)n2)c1)c1c(F)ccc(F)c1Cl [GSK357952],41
24,O=C(Nc1ccccc1F)NC1CCN(c2ccnc(Nc3ccc(F)cc3)n2)CC1 [GSK1379800],0
25,CSc1cccc2c(-c3ccncn3)c(-c3ccc(F)cc3)nn12 [GW514786],0
26,COc1ccc(-c2coc3ccc(-c4nnc(SCc5ccc(OC)c(C(F)(F)F)c5)o4)cc23)cc1,22
